Most compounds without a hit are left out; they make up all but 11% or so of the library.
ALOX15 inhib – blocks human 15-lipoxygenase activity. P16050. purified 15hLO-1, xylenol orange hydroperoxide absorbance. Potency, µM (doses to about 57.1 µM), most hits filed as inhibitors. 74,000 tested, 1.4% active. AID 887; further: nearly all actives have a fitted effect of over 55% in size
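Inhibition is scored from a chromogenic endpoint. After 15 min enzyme-compound contact, arachidonic acid (50 uM final) reacts 6 min with 40 nM 15hLO-1 at room temperature, then Fe-XO reagent is added for 30 min and absorbance ratio recorded.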
ERK AVP inh – inhibitors of vasopressin-stimulated ERK signaling pathway | Potency, µM (series often up to 57.5 µM), actives largely listed as inhibitors | 72,000 tested, 0.99% active | HEK293-V1b, vasopressin-stimulated pERK AlphaScreen; further: nearly all actives have a fitted effect of over 55% in size
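HEK293 cells stably expressing V1b receptor, preincubated 30 min at 37 °C with compound, then stimulated 5 min with 25 nM vasopressin. Phospho-ERK by AlphaScreen SureFire after 5 h RT; normalized to DMSO and vasopressin; AC50 by Hill fit.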
Luciferase inh – inhibitors of firefly luciferase; P08659; purified firefly luciferase, luminescence, 8 min; Potency, µM (highest dose often 57.1 µM), most hits filed as inhibitors; 72,000 tested, 2.2% active; further: nearly all actives have a fitted effect of over 40% in size
Target sequence (P08659 whole entry, looked up): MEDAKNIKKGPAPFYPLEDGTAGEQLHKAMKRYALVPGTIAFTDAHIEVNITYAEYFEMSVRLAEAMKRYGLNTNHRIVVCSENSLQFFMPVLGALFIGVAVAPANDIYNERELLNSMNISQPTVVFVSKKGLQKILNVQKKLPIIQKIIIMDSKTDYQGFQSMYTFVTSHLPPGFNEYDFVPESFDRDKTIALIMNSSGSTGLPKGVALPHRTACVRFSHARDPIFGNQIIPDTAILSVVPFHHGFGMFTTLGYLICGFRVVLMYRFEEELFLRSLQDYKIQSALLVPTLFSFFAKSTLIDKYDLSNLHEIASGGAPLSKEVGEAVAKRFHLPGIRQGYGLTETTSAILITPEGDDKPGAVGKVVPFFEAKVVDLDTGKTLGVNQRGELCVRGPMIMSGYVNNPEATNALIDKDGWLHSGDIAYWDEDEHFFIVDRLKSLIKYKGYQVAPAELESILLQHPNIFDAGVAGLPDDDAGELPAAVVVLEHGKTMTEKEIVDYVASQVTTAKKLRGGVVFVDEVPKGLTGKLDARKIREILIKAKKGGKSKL
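Here, luciferase activity is measured as luminescence following an 8 min room-temperature reaction at 10 uM ATP, pH 7.2. Every library sample is titrated.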
HADH2 inh – HADH2 (human) dehydrogenase inhibition; 73,000 tested, 3.4% active; AID 886; Potency, µM (doses to about 57.1 µM), actives largely listed as inhibitors; recombinant HADH2, NADH fluorescence, beta-hydroxybutyryl-CoA; Q99714; further: nearly all actives have a fitted effect of over 60% in size
Target sequence (Q99714 whole entry, looked up, one chain of several): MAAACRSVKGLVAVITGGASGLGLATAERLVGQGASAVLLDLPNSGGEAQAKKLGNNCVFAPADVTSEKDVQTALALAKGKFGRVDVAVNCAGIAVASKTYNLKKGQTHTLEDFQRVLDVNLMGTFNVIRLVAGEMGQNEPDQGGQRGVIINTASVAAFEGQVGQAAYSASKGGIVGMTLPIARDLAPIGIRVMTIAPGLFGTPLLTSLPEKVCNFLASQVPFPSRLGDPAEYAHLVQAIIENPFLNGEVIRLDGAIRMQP
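His-tagged recombinant enzyme from E. coli, 20 nM, preincubated 15 min RT with compound; reaction started with 1 mM NAD+ and 90 uM beta-hydroxybutyryl-CoA in 100 mM Tris-HCl pH 9.0. NADH fluorescence (ex 360/em 450) read over 4 min; last-minus-first difference.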
HSD17B inh – HSD17B dehydrogenase inhibition; recombinant HSD17B10, NADH fluorescence kinetic; Q99714; 75,000 tested, 7.6% active; Potency, µM (titrated, usually from 57.1 µM), actives largely listed as inhibitors;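 further: the protocol describes HADH2 (HSD17B10) and not the HSD17B4 of the title; nearly all actives have a fitted effect of over 70% in size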
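Enzyme plus compound, 15 min room temperature; substrate mix added (NAD+ 1 mM, beta-hydroxybutyryl-CoA 90 uM final); plates read kinetically for NADH fluorescence. HADH2 was His-tagged, E. coli-derived, 20 nM.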
Bst PK mod – alters activity of Bacillus stearothermophilus pyruvate kinase; purified pyruvate kinase, luminescence ATP production; ribose 5-phosphate activator present at AC10; Potency, µM; 51,000 tested, 1.2% active; AID 361; in the data active means potency below about 11 µM; inconclusive means mostly about 12 µM to 25 µM;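 the screen sought inhibitors and activators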
Each line names hits and unclear results; the compound was inactive in the other large screens; ! = not confirmed by another sample. Unless noted, the call rests on the fitted dose curve; in most records, active means well fitted curve in the direction sought with a large enough effect; inconclusive means small, poorly fitted or top-dose-only effect, or another doubt; inactive means no such curve, though single readings can be large; an effect the other way counts as inactive or inconclusive.

C#CCOC(=O)[C@H](N)CC(N)=O	none (no result: Bst PK mod)
CCCCCC1=C2CNC(CCC)(C(=O)OC)C=C2C(C)C1=O (stereo not given)	HSD17B inh inconclusive (no result: ALOX15 inhib, Luciferase inh, Bst PK mod)
Cc1cc(C)n2cc(CSc3nnc(N)s3)nc2n1	HSD17B inh inconclusive
O=C(c1cc(-c2cccs2)on1)N1CCc2ccccc2C1	none
O=c1c(-c2ccccc2)nc2cnc(N3CCNCC3)nc2n1Cc1cccs1	none (no result: Bst PK mod)
O=c1oc2c(O)c(O)cc3c(=O)oc4c(O)c(O)cc1c4c23	ALOX15 inhib inconclusive, ERK AVP inh 20µM!, HADH2 inh 0.25µM, HSD17B inh inconclusive (no result: Bst PK mod)
COC(=O)C(C#N)c1nc2ccccc2nc1N1CCCC1 (stereo not given)	ERK AVP inh inconclusive, HSD17B inh inconclusive
COc1ccc(-c2nnc(Nc3nc4c(OC)cccc4s3)o2)cc1	Luciferase inh 10µM, HADH2 inh inconclusive, HSD17B inh 32µM
COc1ccc(-c2nc3cnc(Oc4ccccc4)nc3n(C3CC3)c2=O)cc1	HSD17B inh 25µM (no result: Bst PK mod)
O=C(Nc1ccccc1)OC[C@H](CN1CCCCC1)OC(=O)Nc1ccccc1	none (no result: Bst PK mod)
COCCNC(=O)c1c(N)n(CCC2=CCCCC2)c2nc3ccccc3nc12	none (no result: ALOX15 inhib, ERK AVP inh, HADH2 inh, HSD17B inh)
CC(C)=CCC1(CC=C(C)C)C(=O)C(C(=O)c2ccccc2)=C2OC(C)(C)CCC2(CC=C(C)C)C1=O (stereo not given)	none (no result: Luciferase inh, Bst PK mod)
OCCN1CCN(C(c2cccs2)c2ccc3cccnc3c2O)CC1 (stereo not given)	ALOX15 inhib 4µM, ERK AVP inh inconclusive, HADH2 inh 3.2µM, HSD17B inh 16µM
C=CC[C@@H]1C=C[C@@H](O/N=C\[C@@H](NS(=O)(=O)c2ccc(C)cc2)[C@H](C)/C=C\CC(=O)OC)[C@@H](CO)O1	HSD17B inh inconclusive (no result: Bst PK mod)
Cc1cc(C)n(-c2ncnc3sc4c(c23)CC(C)CC4)n1 (stereo not given)	HSD17B inh 25.1µM (no result: Bst PK mod)
Cc1cc(=O)oc2ccc(OCC(=O)N3CCC(C)CC3)cc12	HSD17B inh inconclusive
CC(C)OC(=O)c1cn(-c2ccccc2)nc1-c1ccco1	ALOX15 inhib 20µM, HADH2 inh inconclusive, HSD17B inh 32µM
Cc1ccc(S(=O)(=O)OCC2CN3C(CCC(C)C3c3ccc(Br)cc3)C(=O)O2)cc1 (stereo not given)	none (no result: Luciferase inh, Bst PK mod)
O=C(O)c1cc(N=Nc2ccc([N+](=O)[O-])cc2)ccc1O	none (no result: Bst PK mod)
CCOC(=O)CNc1c(-c2ccc(O)cc2)nc2ccccn12	HADH2 inh inconclusive, HSD17B inh 31.6µM
O=C1c2ccccc2-c2onc3ccc(NCc4ccco4)c1c23	Bst PK mod 5.26 (no result: ALOX15 inhib, ERK AVP inh, HADH2 inh, HSD17B inh)
C[C@H]1[C@H]2CC[C@H]3C4CC=C5C[C@@H](N(C)C)CC[C@]5(C)C4CC[C@]23CN1C (stereo not given in full)	none (no result: Luciferase inh, HADH2 inh, Bst PK mod)
N[C@H](C(=O)N[C@@H]1C(=O)N2C(C(=O)O)=C(Cl)CS[C@@H]12)c1ccccc1	HADH2 inh 3.2µM!, HSD17B inh inconclusive (no result: Bst PK mod)
Nc1ccc2c(c1)C(=O)c1ccccc1C2=O	ERK AVP inh inconclusive (no result: Luciferase inh, Bst PK mod)
CC1(C)CC(=O)c2c(nc3ccccc3c2N)C1	HADH2 inh 25µM, HSD17B inh 25µM
CC[C@H](C(=O)c1cccs1)C(O)(C(F)(F)F)C(F)(F)F	none (no result: Bst PK mod)
CCCC(=O)Nc1ccc2oc(-c3cccnc3)nc2c1	HSD17B inh 25µM (no result: Bst PK mod)
CC(=O)OCC(=O)c1ccc2ccn(C(C)=O)c2c1	Luciferase inh inconclusive, HADH2 inh 25.1µM, HSD17B inh 25.1µM
Cc1ccc(-c2nn(CC(=O)NCc3ccco3)c(=O)c3ccccc23)cc1	none
COc1ccc2nc(NC(=O)c3ccc(-n4nc(C)cc4C)cc3)sc2c1	HSD17B inh 25µM
COc1ccc2ccccc2c1C1CC(=O)N2CN(C)CSC2=C1C#N (stereo not given)	ALOX15 inhib inconclusive, Luciferase inh inconclusive, HADH2 inh inconclusive, HSD17B inh 13µM
CCOc1ccccc1N(C(=O)c1snc(C(N)=O)c1N)C(C(=O)NCCC(C)C)c1ccco1 (stereo not given)	HSD17B inh 31.6µM
Cc1nc(NC2CCCCC2)c2nc(-c3ccccc3)n(C(C)CN(C)C)c2n1 (stereo not given)	HSD17B inh 25.1µM (no result: Luciferase inh, Bst PK mod)
O=C(O)c1cccc(COCC(F)(F)C(F)F)c1	none
Cc1ccc(S(=O)(=O)N(C)Cc2cc3ccccc3[nH]c2=O)cc1	HADH2 inh inconclusive
COCCn1c(=O)c(-c2ccc(F)cc2)nc2cnc(Oc3ccccc3)nc21	HSD17B inh inconclusive (no result: Bst PK mod)
CCOc1ccc(OCc2cccc(C(=O)N3CCCC3)c2)cc1	Luciferase inh 13µM, Bst PK mod inconclusive
C=CCc1cccc2cc(C(=O)NC)c(=O)oc12	HSD17B inh 31.6µM
CN(C)c1ncnc2ccc(-c3ccccc3C#N)cc12	HSD17B inh 5.01µM (no result: Bst PK mod)
C=CCn1c(=S)[nH]c2nc3c(cc2c1=O)CCCC3	none (no result: ALOX15 inhib, ERK AVP inh, HADH2 inh, HSD17B inh)
CCOC(=O)c1ccc(Oc2c(C)oc3c(CN4CCN(C)CC4)c(O)ccc3c2=O)cc1	HSD17B inh 32µM
O=S(=O)(/N=C(/Nc1cc(N2CCOCC2)ncn1)c1ccccc1)c1ccccc1	Luciferase inh 3.2µM, HSD17B inh 25µM (no result: Bst PK mod)
CC1(C)Cc2c(sc3c2C2=NCCN2C=N3)CS1	none (no result: ALOX15 inhib, ERK AVP inh, HADH2 inh, HSD17B inh)
O=C1N=C(N2CCOCC2)S/C1=C1\C(=O)N(Cc2ccccc2)c2ccccc21	none (no result: Bst PK mod)
O=C(Nc1cnccn1)c1ccncc1	none
CCC(C)NC(=O)CSc1nc2n[nH]c(C)c2c(=N)n1-c1ccc(OC)cc1 (stereo not given)	HSD17B inh inconclusive
O=S(=O)(c1ccccc1)N1CCC2(CCN(c3ncccn3)CC2)CC1	none (no result: Bst PK mod)
COc1ccc(-c2nnc(Nc3nc4c(OC)cccc4s3)o2)c(OC)c1	Luciferase inh 13µM, HSD17B inh 25µM
O=C(Nc1ccc(F)cc1)NC1CCN(Cc2nnnn2Cc2ccco2)CC1	HSD17B inh 25µM
O=c1c2[nH]c3ccc(F)cc3c2ncn1CCN1CCN(Cc2ccccc2)CC1	none (no result: Bst PK mod)
Cc1oc(-c2cccs2)nc1CS(=O)CC(=O)NCCc1ccccc1 (stereo not given)	HSD17B inh 25.1µM (no result: Bst PK mod)
COc1cccc(Nc2ncc3nc(-c4cc(F)cc(F)c4)c(=O)n(CCC#N)c3n2)c1	none (no result: Bst PK mod)
CCCCn1c(=O)n(C)c(=O)c2c(C(F)(F)F)cc(-c3ccncc3)nc21	HADH2 inh inconclusive, HSD17B inh 25.1µM
COC(=O)C1=C(C)NC(C)=C(C(=O)OC)C1c1cc2cc(C)ccc2[nH]c1=O	HSD17B inh 32µM
O=C(O)[C@@H]1[C@@H]2C[C@H]3c4[nH]c5ccccc5c4CCN3C[C@@H]2CC[C@@H]1O	ALOX15 inhib inconclusive, HADH2 inh inconclusive, HSD17B inh 13µM (no result: Bst PK mod)
Cc1cc(C)n(-c2nc(C)nc3sc4c(c23)CCC(C)C4)n1 (stereo not given)	HSD17B inh 31.6µM
Cc1cc(C)c(S(=O)(=O)N(CC(=O)N2CCOCC2)C2CCCCC2)c(C)c1	HADH2 inh inconclusive, HSD17B inh 25.1µM
